# From PubChem BioAssay
# AID923 – qHTS Assay for Allosteric/Competitive Inhibitors of Caspase-1: Spectroscopic Profiling in AFC Spectral Region; 75,000 compounds, 1.1% hits; compound fluorescence, AFC spectral region (405/520 nm); Potency, µM (series often up to 57.5 µM), for the others: top-dose fluorescence increase, usual class: activators; also: potency is read from the fitted curve at half-maximal effect; 0% is about no effect
#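 Titrations up to 57 uM read every 20 sec for 3 min (405/520 nm) with 50 nM caspase 1 and 5 uM Ac-WEHD-AFC, pH 7.5 HEPES buffer. Fluorescence-vs-time intercept gave baseline, scaled against on-plate AFC standard.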
# A350 autofl – qHTS Assay for Spectroscopic Profiling in A350 Spectral Region. Compound autofluorescence, 340/450 nm, Alexa 350 dye-equivalents; active compounds read high. max dye-equivalent concentration, M. 59,000 compounds, 11% hits. AID 590, 2007; in the data active = max dye-equivalent concentration above about 10 nM; inconclusive = mostly about 1.1 nM to 9.6 nM
# CRE-bla Fsk – Cell signaling CRE-BLA (Fsk stim); CHO CRE-bla reporter (cAMP response element driving beta-lactamase), forskolin EC10, beta-lactamase ratio; Potency, µM (top dose mostly 38.2 µM), inactives show at the highest dose activity change, negative = inhibition, most hits filed as activators; 71,000 compounds, 2.5% hits; AID 662, 2007; active = well fitted activation curve with a large enough effect in the signal ratio, with a control signal flat, not every such curve was filed as active; inconclusive = small, poorly fitted or top-dose-only effect, or effect the other way, or a change in a side signal; the % refers to the signal ratio; also: potency is read from the fitted curve at half-maximal effect; % of control where 0% means no effect
#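 Modulation of forskolin-driven signalling is measured in CHO cells carrying a CRE-controlled beta-lactamase reporter. Cells are stimulated with EC10 NKH 477 in the presence of titrated compound for 3 h at 37 °C, then loaded with CCF4 for 2 h at room temperature.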
# HSD17B inhib – qHTS Assay for Inhibitors of HSD17B4, hydroxysteroid (17-beta) dehydrogenase 4; 3-hydroxyacyl-CoA dehydrogenase type-2 (Homo sapiens), Q99714; recombinant HSD17B10, NADH fluorescence kinetic; Potency, µM (top dose mostly 57.1 µM), inactives show at the top dose activity change, negative = inhibition, hits mostly inhibitors; 75,000 compounds, 7.6% hits; AID 893, 2007;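 also: the protocol describes HADH2 (HSD17B10) and not the HSD17B4 of the title; potency is read from the fitted curve at half-maximal effect; % is scaled to controls: 0 for no effect and ±100 for the full control effect; nearly all actives have a fitted effect of over 70% in size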
#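 His-tagged E. coli-expressed HADH2 at 20 nM in 100 mM Tris-HCl pH 9.0 with 0.01 % Tween-20, preincubated 15 min with compound at room temperature. Reaction with 1 mM NAD+ and 90 uM beta-hydroxybutyryl coenzyme A; NADH fluorescence (360/450 nm) read kinetically over 4 min, last minus first point.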
# HADH2 inh – qHTS Assay for Inhibitors of HADH2 (Hydroxyacyl-Coenzyme A Dehydrogenase, Type II). 3-hydroxyacyl-CoA dehydrogenase type-2 (Homo sapiens), Q99714. recombinant HADH2, NADH fluorescence, beta-hydroxybutyryl-CoA. Potency, µM (doses to about 57.1 µM), for the others: at the highest dose activity change, negative = inhibition, actives largely listed as inhibitors. 73,000 compounds, 3.4% hits; also: potency is read from the fitted curve at half-maximal effect; % is scaled to controls: 0 for no effect and ±100 for the full control effect; nearly all actives have a fitted effect of over 60% in size
# Target sequence (Q99714 whole entry, looked up, one chain of several): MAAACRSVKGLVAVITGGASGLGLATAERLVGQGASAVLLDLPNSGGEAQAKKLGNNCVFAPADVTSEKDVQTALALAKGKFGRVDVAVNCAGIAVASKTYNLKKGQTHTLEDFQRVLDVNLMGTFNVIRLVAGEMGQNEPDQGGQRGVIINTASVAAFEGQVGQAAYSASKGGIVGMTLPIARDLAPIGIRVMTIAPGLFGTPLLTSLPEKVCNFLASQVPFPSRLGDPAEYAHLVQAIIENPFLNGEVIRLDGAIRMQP
#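 Buffer 100 mM Tris-HCl pH 9.0/0.01% Tween-20; HADH2 20 nM; NAD+ 1 mM; beta-hydroxybutyryl-CoA 90 uM (all final). 15 min cpd preincubation, RT.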
# 4-MU autofl – qHTS Assay for Spectroscopic Profiling in 4-MU Spectral Region; compound autofluorescence, 340/450 nm, 4-MU equivalents; active compounds read high; max dye-equivalent concentration, M; 59,000 compounds, 11% hits; in the data active = max dye-equivalent concentration above about 10 nM; inconclusive = mostly about 1.1 nM to 9.6 nM
#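 Intrinsic fluorescence at 340/450 nm (ex/em) was read after 15 min at room temperature in pH 8.0, 100 mM Tris. Each compound concentration expressed as 4-MU-equivalent concentration from a six-point 4-MU standard series on each plate.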
# CHO via 24h – Cell Viability - CRE-beta lactamase CHO cell - 24 hr assay; shares compounds with CRE-bla Fsk; activity, negative = viability loss, % at 46.1 µM; 120 tested, under 10 active; AID 905, 2007; CRE-bla CHO viability, ATP luminescence, 24 h
# CHO tox 40h – Cell Viability - CRE-beta lactamase CHO cell - 40 hr assay; shares compounds with CRE-bla Fsk; CRE-bla CHO viability, ATP luminescence, 40 h; Potency, µM, for the others: max response, usual class: inhibitors; 120 tested, under 10 active
# CREB luc CRC – Confirmation Concentration-Response Assay for Cell signaling CRE-BLA (Fsk stim) - HEK293 CREB Luciferase; HEK293 CRE-luc2P, NKH477 EC10 potentiation, luminescence, 4 h; 120 compounds, 80% hits; AID 907, 2007; Potency, µM (top dose mostly 38.3 µM), without a hit: top-dose activity, positive = activation, hits mostly activators; shares compounds with CRE-bla Fsk
# Starred values were filed as active, the others as inactive; i = inactive; u = inconclusive; x = no result shown; ! = not active in a repeat; [ ] = another dose, or the depositor's remark. In the library only some 14% were active in any assay of this set; here they are far more common. Unless noted, calls follow the shape of the dose curve; as a rule, active = well fitted curve in the direction sought with a large enough effect; inconclusive = small, poorly fitted or top-dose-only effect, or another doubt; inactive = no such curve, though single readings can be large; an effect the other way counts as inactive or inconclusive.
SMILES,AID923,A350 autofl,CRE-bla Fsk,HSD17B inhib,HADH2 inh,4-MU autofl,CHO via 24h,CHO tox 40h,CREB luc CRC
Cc1ccc(C)c(N2CCN(S(=O)(=O)c3ccc4c(c3)OCCO4)CC2)c1,1%,i,6%,5%,9%,i,3,-17%,13µM*
CCCC/C=C/C(NC(=O)c1ccc(C(F)(F)F)cc1)c1ccccc1 (stereo not given),-1%,x,u,-12%,1%,x,x,x,x
COC(=O)Nc1c(C(=O)OC)cc(OC)c(OC)c1OC,2%,x,2%,u,-13%,x,x,x,x
COc1ccc([C@@H]2CNC(=O)C2)cc1OC1CCCC1,-1%,i,0.01µM*!,-6%,7%,i,-6,-12%,0.028µM*
CCN(CC)c1nc2ccccc2n2cnnc12,0%,i,13µM*,-8%,10%,i,-11,u,13µM*
C[C@H](NCCN(C)C)[C@@H]1CCC2C3CCc4cc(O)ccc4[C@H]3CCC21C (stereo not given in full),1%[11.5 µM],i,-7%[7.6 µM],12%[11.4 µM],18%[11.4 µM],i,x,x,x
CCCN(CCC)CCNC(=O)c1cc2c(=O)n(C)c3ccccc3c2n1C,5%,x,19%,32µM*,-9%,x,-10,-11%,13µM*
O=c1[nH]c(SCc2ccccc2Cl)nc2c1cnn2-c1ccccc1,1%,x,0.79µM*,37%,16%,x,-19,-21%,6.3µM*
CC(=O)Nc1cc(-c2nn(CC(=O)N3CCCCC3)c(=O)c3ccccc23)ccc1N1CCOCC1,1%,i,u,5%,10%,i,x,x,x
CCOc1cc(C2c3c(oc4cc(C)c(Cl)cc4c3=O)C(=O)N2Cc2ccco2)ccc1O (stereo not given),1%,9e-08M*,13µM*,u,u,1e-07M*,-21,-25%,0.79µM*
O=C(Nc1ccccc1)N1CC2(CCN(C(=O)c3cc(C(F)(F)F)cc(C(F)(F)F)c3)CC2)C1,-1%,i,-7%,-1%,1%,i,x,x,x
COc1ccc(-c2noc(-c3cc(C)cc(C)c3)n2)cc1OC,2%,x,u,4%,6%,x,x,x,x
CCCN(CCC)c1nc2ccccc2n2c(C)nnc12,-1%,i,0%,-8%,-3%,i,-10,-21%,10µM*
CC(C)N(Cc1cc2ccccc2[nH]c1=O)C(=O)c1cccnc1,3%,u,-7%,-28%,-10%,u,x,x,x
Cc1ccc(-n2ncc3c(=O)[nH]c(SCC(=O)N4CCOCC4)nc32)cc1,2%,i,19%,1%,9%,i,4,2%,u
CCn1cc(C(=O)Nc2ccc3c(c2)OCCO3)c2cc(OC)c(OC)cc2c1=O,-1%,x,1.3µM*,5%,1%,x,-8,-18%,0.71µM*
COc1ccc(-c2coc3ccc(OC4OC(COC(C)=O)C(OC(C)=O)C(OC(C)=O)C4OC(C)=O)c(OC(C)=O)c3c2=O)cc1 (stereo not given),0%,x,x,-9%,x,x,x,x,x
O=C(c1cc(S(=O)(=O)N2CCOCC2)ccc1F)N1CCCc2ccccc21,-3%,i,-8%,9%,3%,i,2,-2%,18%
CCOc1ccc2nc(NC(=O)C3CCN(S(=O)(=O)c4cnc[nH]4)CC3)sc2c1,0%,x,-2%,-1%,11%,x,x,x,x
Cn1nc(-c2ccc(N3CCOCC3)c(NS(=O)(=O)c3ccccc3)c2)c2ccccc2c1=O,-1%,u,2µM*,4%,-3%,i,u,u,u
CCN(C(=O)c1cn(C)c(=O)c2cc(OC)c(OC)cc12)c1cc(OC)ccc1OC,-1%,i,29%,-3%,7%,i,1,-8%,13µM*
CC[C@]1(O)C[C@@H]2CN(CCc3c([nH]c4ccccc34)[C@](C(=O)OC)(c3cc4c(cc3OC)N(C=O)[C@H]3[C@@](O)(C(=O)OC)[C@H](C(=O)OC)[C@@]5(CC)C=CCN6CC[C@]43[C@H]65)C2)C1,-3%,x,0.5µM*,-27%,6%,x,-22,u,8%
Cn1c(C(=O)NCCCN2CCCC2=O)cc2c(=O)n(C)c3ccccc3c21,0%,x,4µM*,u,-24%,x,-8,-21%,13µM*
CN(C)c1ccc(C(c2nnnn2C(C)(C)C)N2CCN(C(=O)c3ccco3)CC2)cc1 (stereo not given),0%,i,7%,4%,-4%,i,x,x,x
C=CCn1c(SCC(=O)Nc2sccc2C(N)=O)nc2sc(C)c(C)c2c1=O,1%,i,2µM*,u,12%,i,u,u,4µM*
SMILES,AID923,A350 autofl,CRE-bla Fsk,HSD17B inhib,HADH2 inh,4-MU autofl,CHO via 24h,CHO tox 40h,CREB luc CRC
CCN(CC)C(=O)C1CC(=O)N(c2ccc(F)c(Cl)c2)C1 (stereo not given),1%,i,0%,9%,-6%,i,x,x,x
CCOC(=O)c1ccccc1NC(=O)c1cc(S(=O)(=O)N2CCOCC2)ccc1F,3%,i,10µM*,u,15%,i,-16,-15%,13µM*
COC(=O)C1=C(C)Nc2nnnn2C1c1cc(OC)ccc1OC (stereo not given),0%,x,u,3%,2%[11.4 µM],x,x,x,x
Cc1nc(N)c(C#N)c(-c2ccccc2)c1C,0%,u,u,0%,u,u,x,x,x
Cc1nn(-c2ccccc2)c2sc(C(=O)N3CCCCC3)cc12,-1%,i,3.2µM*,-2%,-16%,i,-18,u,10µM*
COC(c1ccccc1)C(C)C(OC)C(C)C(OC)C(C)C(C)=O (stereo not given),-2%[11.5 µM],x,x,5%[11.4 µM],0%[11.4 µM],x,x,x,x
Cn1cc(C2=C(c3cn(CCCSC(=N)N)c4ccccc34)C(=O)NC2=O)c2ccccc21,-1%,x,x,-7%,u,x,x,x,x
